Here are results for seven compounds from PubChem BioAssay (NCI).

Among the test systems are SR leukemia; RPMI-8226 leukemia; OVCAR-8 ovarian; OVCAR-5 ovarian; OVCAR-4 ovarian; SK-OV-3 ovarian; IGROV1 ovarian; OVCAR-3 ovarian; HS 578T breast; NCI/ADR-RES ovarian; T-47D breast; MDA-MB-435 melanoma; SW-620 colon; MCF7 breast; HCT-116 colon; HCC-2998 colon; MDA-MB-468 breast; KM12 colon.
Holding throughout (test): NCI-60 one-dose screen, 48 h (100 = growth as untreated, 0 = no growth, -100 = all killed)
Details in all cases: 10 µM unless noted

The structures appear in SMILES notation. Compounds without any hit were thinned out: in the full panel of roughly 83,000, 20% have a hit.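 48-hour exposure, single concentration, 96-well plates; percent growth endpoint where 0 means no net growth. Active: below 10.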 Values without a mark were called inactive. Activity calls are given as the source filed them.

For the compound `CCN1C(=O)N(CC)C2NNC(Sc3c(C(=O)O)c4ccccc4n(CCC(C)C)c3=O)=NC21` (stereo not drawn), the growth with SR leukemia is 6.32% (active); with RPMI-8226 leukemia, 10.3%; with OVCAR-8 ovarian, 5.92% (active); in the test on OVCAR-5 ovarian it was 21.4%; with OVCAR-4 ovarian, 46.5%; in the test with SK-OV-3 ovarian, 35.8%. The growth was 17.3% in the test on IGROV1 ovarian; -25.4% (active) in the test with OVCAR-3 ovarian; -14.6% (active) in the test with HS 578T breast; -35.4% (active) in the test on NCI/ADR-RES ovarian; 73.5% in the test on T-47D breast; -53.6% (active) in the test on MDA-MB-435 melanoma. The growth in the test with SW-620 colon is 28.4%; in the test with MCF7 breast, 9.16% (active); with HCT-116 colon, 3.95% (active); in the test with HCC-2998 colon it was 3.88% (active); in the test on MDA-MB-468 breast, 7.98% (active).
`COC(=O)c1c(C(=O)OC)c2ccc3c4ccccc4ccc3n2c1C(=O)C(C)Br` (stereo not drawn): the growth in the test on SR leukemia is 3.43% (active); with RPMI-8226 leukemia, 3.26% (active); in the test on OVCAR-8 ovarian, 15.6%; in the test on OVCAR-5 ovarian, 75.7%; in the test with OVCAR-4 ovarian, 41.4%; with SK-OV-3 ovarian, 81.9%. In addition, the growth is 42.2% in the test with IGROV1 ovarian; 16.7% with OVCAR-3 ovarian; 65.6% with HS 578T breast; 37.5% in the test on NCI/ADR-RES ovarian; 36.5% in the test with T-47D breast; 10.3% with MDA-MB-435 melanoma. Further, the growth is 9.86% (active) in the test on SW-620 colon; 6.04% (active) with MCF7 breast; 14% in the test with HCT-116 colon; 67.9% in the test on HCC-2998 colon; 91.5% with KM12 colon; 50.7% in the test on MDA-MB-468 breast.
Take `Fc1ccc(F)c(CNc2nc(SCCN3CCOCC3)nc3c2cnn3CC(Cl)c2ccc(Br)cc2)c1` (stereo not drawn): the growth was 0.635% (active) in the test with SR leukemia; 2.73% (active) in the test on RPMI-8226 leukemia; 31.9% in the test on OVCAR-8 ovarian; 63% with OVCAR-5 ovarian; 23.2% in the test with OVCAR-4 ovarian; 47% in the test on SK-OV-3 ovarian. In addition, the growth was 45.6% in the test on IGROV1 ovarian; 45.2% with OVCAR-3 ovarian; 23.4% in the test on HS 578T breast; 22.8% in the test with NCI/ADR-RES ovarian; 10.8% in the test with T-47D breast; -13.3% (active) in the test with MDA-MB-435 melanoma. For the same compound, the growth in the test with SW-620 colon was -3.05% (active); in the test on MCF7 breast, 2.55% (active); in the test on HCT-116 colon it was 16.8%; in the test on HCC-2998 colon it was 24.7%; in the test on KM12 colon, 4.2% (active); in the test on MDA-MB-468 breast, -22.9% (active).
For the compound `COc1cc(NC(=O)C(C)C)ccc1C(=O)NC(=S)Nc1ccc(S(N)(=O)=O)cc1`, the growth was 111% in the test with SR leukemia; 107% in the test on RPMI-8226 leukemia; 79.3% with OVCAR-8 ovarian; 110% in the test on OVCAR-5 ovarian; 98.5% in the test with OVCAR-4 ovarian; 112% in the test on SK-OV-3 ovarian. Further, the growth was 97.2% in the test on IGROV1 ovarian; 92% in the test with OVCAR-3 ovarian; 86.2% in the test on HS 578T breast; 102% in the test on NCI/ADR-RES ovarian; 99.5% in the test on T-47D breast; 106% with MDA-MB-435 melanoma. For the same compound, the growth in the test on SW-620 colon was 107%; in the test on MCF7 breast, 101%; with HCT-116 colon, 106%; in the test on HCC-2998 colon, 116%; with KM12 colon, 100%; in the test with MDA-MB-468 breast, 123%.
On to `Oc1ccc(F)c(Nc2nc(SCCN3CCOCC3)nc3c2cnn3CC(Cl)c2ccc(Br)cc2)c1` (stereo not drawn), for which the growth is -2.59% (active) with SR leukemia; 1.15% (active) in the test on RPMI-8226 leukemia; 20.2% in the test with OVCAR-8 ovarian; 40.5% in the test with OVCAR-5 ovarian; 31.9% in the test with OVCAR-4 ovarian; 64.2% in the test with SK-OV-3 ovarian. For the same compound, the growth in the test on IGROV1 ovarian is 12.5%; with OVCAR-3 ovarian it was 25.8%; in the test on HS 578T breast it was -23.9% (active); with NCI/ADR-RES ovarian it was 16.4%; in the test on T-47D breast it was -6.68% (active); in the test with MDA-MB-435 melanoma, 17.8%. Also, the growth was 29.3% in the test with SW-620 colon; 7.39% (active) with MCF7 breast; 14.9% in the test with HCT-116 colon; 15.8% with HCC-2998 colon; -20.5% (active) with MDA-MB-468 breast.
For the compound `Fc1ccccc1CNc1nc(SCCN2CCOCC2)nc2c1cnn2CC(Cl)c1ccc(Br)cc1` (stereo not drawn), the growth in the test with SR leukemia was -3.85% (active); with RPMI-8226 leukemia, -6.83% (active); in the test with OVCAR-8 ovarian, 43.8%; with OVCAR-5 ovarian, 71.3%; in the test with OVCAR-4 ovarian, 45%; in the test with SK-OV-3 ovarian, 58.3%. The growth in the test with IGROV1 ovarian is 73.7%; in the test with OVCAR-3 ovarian, 66.7%; in the test on HS 578T breast it was 17%; in the test with NCI/ADR-RES ovarian, 33.5%; in the test with T-47D breast it was 14.2%; with MDA-MB-435 melanoma it was 29.6%. The growth in the test with SW-620 colon was -51% (active); with MCF7 breast, 21.3%; with HCT-116 colon, 26.1%; in the test on HCC-2998 colon, 21.4%; in the test on KM12 colon it was 8.13% (active); in the test on MDA-MB-468 breast it was 22.1%.
Consider `Oc1ccc(Cl)c(Nc2ncnc3c2cnn3CC(Cl)c2ccc(Br)cc2)c1` (stereo not drawn), for which the growth with SR leukemia was 55.3%; in the test on RPMI-8226 leukemia, 52.3%; in the test on OVCAR-8 ovarian it was 54.9%; in the test with OVCAR-5 ovarian, 49.6%; in the test on OVCAR-4 ovarian, 57.8%; with SK-OV-3 ovarian it was 49.2%. Further, the growth with IGROV1 ovarian is -2.62% (active); with OVCAR-3 ovarian, 32.3%; in the test on HS 578T breast, -17.7% (active); in the test on NCI/ADR-RES ovarian, 48%; in the test on T-47D breast it was 32.9%; in the test on MDA-MB-435 melanoma, 57.7%. In addition, the growth was 67.1% in the test on SW-620 colon; 49.7% with MCF7 breast; 40.8% in the test with HCT-116 colon; 98.3% in the test with HCC-2998 colon; 26.2% in the test on MDA-MB-468 breast.
